In PubChem BioAssay (NCATS):
Where “and” joins values, the source holds several entries; their conditions need not be identical. Equal values may be shown once. Results filed as inconclusive are left out. More than one record can exist for a structure, and the calls need not agree. Calls of active or inactive are those of the source. Unless noted, calls come from the whole dose curve; as a rule, active = well fitted curve in the direction sought with a large enough effect; inconclusive = small, poorly fitted or top-dose-only effect, or another doubt; inactive = no such curve, though single readings can be large; an effect the other way counts as inactive or inconclusive.

Tests used:
[1] = NS1 protein of Zika virus - qHTS assay to identify small molecule inhibitors in human HEK 293 cells (AID 1347053); note: nearly all actives have a fitted effect of over 55% in size; note: potency is the fitted concentration of half-maximal effect
Method in brief: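 Compound-treated (1 h pre-infection) HEK 293 cells infected with ZIKV MR766, MOI = 0.5; after 24 h at 37 C, NS1 read by TR-FRET; data normalized to uninfected and infected controls.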

[2] = target: T1, Tyrosine-protein phosphatase non-receptor type substrate 1 (Homo sapiens) + Leukocyte surface antigen CD47 (Homo sapiens) (UniProt P78324+Q08722); assay: CD47-SIRPalpha protein protein interaction - LANCE assay qHTS validation (AID 1347057; active = well fitted curve in the direction sought with a large enough effect in the signal ratio, with a control signal flat, not every such curve was filed as active; the % refers to the signal ratio; note: series mostly up to about 38 µM)
Method in brief: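 Inhibition of soluble CD47/SIRPalpha ectodomain association by titrated compounds, measured as 665/615 nm time-resolved FRET ratio after sequential 30 min room-temperature incubations.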

[3] = target: T1, Tyrosine-protein phosphatase non-receptor type substrate 1 (Homo sapiens) + Leukocyte surface antigen CD47 (Homo sapiens); assay: CD47-SIRPalpha protein protein interaction - HTRF assay qHTS validation (AID 1347058; active = well fitted curve in the direction sought with a large enough effect in the signal ratio, not every such curve was filed as active; the % refers to the signal ratio; note: series mostly up to about 38 µM)
Method in brief: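 Soluble extracellular domains (6His-CD47, Avi-tag-biotinylated SIRPalpha) in PBS pH 7.4 with 0.05% IGEPAL CA-630. Compounds were preincubated 30 min at RT with CD47 and anti-His-Eu, then SIRPalpha and SAV-XL665 were added. TR-FRET 665/615 ratio.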

[4] = target: T1, Tyrosine-protein phosphatase non-receptor type substrate 1 (Homo sapiens) + Leukocyte surface antigen CD47 (Homo sapiens); assay: CD47-SIRPalpha protein protein interaction - Alpha assay qHTS validation (AID 1347059);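 note: bead proximity luminescence from CD47 binding SIRPalpha after compound preincubation with SIRPalpha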
Method in brief: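 In PBS (pH 7.4) with 0.05% IGEPAL CA-630, compound is preincubated with biotin-Avi-SIRPalpha ectodomain before His-CD47 ectodomain and affinity beads are added. Light-protected room-temperature incubations; AlphaScreen readout.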

[5] = target: Parathyroid hormone/parathyroid hormone-related peptide receptor (Homo sapiens) (UniProt Q03431); assay: qHTS for PTHR1 Agonists: Optimization Screen against the NCGC LOPAC library (AID 1347079);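 note: GloSensor cAMP luminescence in HEK-293 GP2 cells expressing human PTHR1 with IBMX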
Method in brief: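 HEK-293 GP2 cells, PTHR1 + GloSensor cAMP; 3000 cells/well, o/n. Luciferin + IBMX 0.5mM each (stock), 1 hr 37C. Cpd titration, 1 hr 37C. Lum after 15 min RT. Ctrl M-PTH(1-15) top 10uM.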

[6] = qHTS of pediatric cancer cell lines to identify multiple opportunities for drug repurposing: Primary screen for TC32 cells (AID 1347089); note: nearly all actives have a fitted effect of over 60% in size
Method in brief: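 A viability screen of TC32 cells was run over 48 h, with primary MIPE doses spanning 0.78 nM–46 µM and NPC doses 0.59 nM–46 µM. ATP luminescence (CellTiter-Glo) served as the read-out.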

[7] = qHTS of pediatric cancer cell lines to identify multiple opportunities for drug repurposing: Primary screen for DAOY cells (AID 1347090); note: nearly all actives have a fitted effect of over 55% in size; note: potency is the fitted concentration of half-maximal effect
Method in brief: (§1)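 Eight- or eleven-point concentration series, 48 h treatment at 37 degrees C in growth media; readout CellTiter-Glo luminescence. Potency and efficacy were taken from the concentration-response curves.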

[8] = qHTS of pediatric cancer cell lines to identify multiple opportunities for drug repurposing: Primary screen for SJ-GBM2 cells (AID 1347091)
Method in brief: as §1

[9] = qHTS of pediatric cancer cell lines to identify multiple opportunities for drug repurposing: Primary screen for A673 cells (AID 1347092); note: nearly all actives have a fitted effect of over 45% in size; note: potency is the fitted concentration of half-maximal effect
Method in brief: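 Titration-based qHTS on A673 cells: MIPE compounds spanned 11 points (0.78 nM to 46 µM final), NPC compounds 8 points (0.59 nM to 46 µM final). Viability after 48 h was measured by ATP luminescence.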

[10] = qHTS of pediatric cancer cell lines to identify multiple opportunities for drug repurposing: Primary screen for SK-N-MC cells (AID 1347093); note: potency is the fitted concentration of half-maximal effect
Method in brief: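 Metabolically active cells were quantified by ATP-dependent luminescence (CellTiter-Glo, 15 min at room temperature) following 48 h treatment. Cells had been plated at 500-1,000 per well and settled for 5 h beforehand.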

Measured: Potency

T1 sequence (P78324 whole entry, looked up, the tested form may be a part): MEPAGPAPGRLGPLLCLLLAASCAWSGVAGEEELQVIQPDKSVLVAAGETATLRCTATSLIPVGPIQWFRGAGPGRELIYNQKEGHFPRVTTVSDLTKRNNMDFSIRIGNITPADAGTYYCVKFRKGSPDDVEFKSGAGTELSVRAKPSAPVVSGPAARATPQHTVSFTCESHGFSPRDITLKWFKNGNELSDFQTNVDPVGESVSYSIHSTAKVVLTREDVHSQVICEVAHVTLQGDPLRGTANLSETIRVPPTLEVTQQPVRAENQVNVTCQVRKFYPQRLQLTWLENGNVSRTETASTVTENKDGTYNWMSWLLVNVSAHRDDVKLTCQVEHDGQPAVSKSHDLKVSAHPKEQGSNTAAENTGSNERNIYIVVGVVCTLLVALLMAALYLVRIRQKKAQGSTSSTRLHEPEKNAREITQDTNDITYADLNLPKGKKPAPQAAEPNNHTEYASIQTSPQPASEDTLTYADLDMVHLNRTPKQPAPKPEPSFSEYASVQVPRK
T1 sequence (Q08722 whole entry, looked up, the tested form may be a part): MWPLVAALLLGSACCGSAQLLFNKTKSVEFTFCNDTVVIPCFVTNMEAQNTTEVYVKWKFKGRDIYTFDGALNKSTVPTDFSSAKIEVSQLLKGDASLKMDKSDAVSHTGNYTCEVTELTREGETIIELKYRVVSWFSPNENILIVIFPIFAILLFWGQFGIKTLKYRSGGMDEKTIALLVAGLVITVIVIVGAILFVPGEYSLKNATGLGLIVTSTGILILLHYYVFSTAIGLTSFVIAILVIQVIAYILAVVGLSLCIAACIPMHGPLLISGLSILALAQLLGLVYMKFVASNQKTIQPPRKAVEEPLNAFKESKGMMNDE
Parathyroid hormone/parathyroid hormone-related peptide receptor (Homo sapiens), sequence (Q03431 whole entry, looked up): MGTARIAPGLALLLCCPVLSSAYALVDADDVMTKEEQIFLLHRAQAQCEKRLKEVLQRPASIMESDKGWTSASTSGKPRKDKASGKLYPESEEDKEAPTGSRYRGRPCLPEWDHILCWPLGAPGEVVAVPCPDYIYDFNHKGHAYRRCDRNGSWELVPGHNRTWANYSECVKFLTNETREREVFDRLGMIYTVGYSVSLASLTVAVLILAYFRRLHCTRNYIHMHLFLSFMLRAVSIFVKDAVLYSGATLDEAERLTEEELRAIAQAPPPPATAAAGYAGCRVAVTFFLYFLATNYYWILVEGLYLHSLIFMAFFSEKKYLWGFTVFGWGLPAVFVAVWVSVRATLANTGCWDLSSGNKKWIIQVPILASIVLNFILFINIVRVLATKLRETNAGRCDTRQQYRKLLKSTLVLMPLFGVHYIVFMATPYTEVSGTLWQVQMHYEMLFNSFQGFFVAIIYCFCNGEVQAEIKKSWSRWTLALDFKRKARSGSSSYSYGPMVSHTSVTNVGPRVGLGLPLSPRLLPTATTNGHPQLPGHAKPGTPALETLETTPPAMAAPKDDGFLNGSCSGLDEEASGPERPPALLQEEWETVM

CN(C)c1nc(N(C)C)nc(N(C)C)n1
not listed: [10]
inactive: all other assays above

O=C(Nc1ccc([N+](=O)[O-])cc1Cl)c1cc(Cl)ccc1O
active: [7] 1.46 µM and 1.18 µM | [9] 4.69 µM | [10] 1.3 µM and 833 nM
inactive and 1.48 µM (active): [1]
not listed: [8]
inactive: all other assays above

O=C(C1CCCCC1)N1CC(=O)N2CCc3ccccc3C2C1 (stereo not given)
inactive: all assays above

O=C(CCCN1CCC(O)(c2ccc(Cl)cc2)CC1)c1ccc(F)cc1
not listed: [8]
inactive: all other assays above

CC(CCc1ccc(O)cc1)NCCc1ccc(O)c(O)c1 (stereo not given)
not listed: [8] | [9] | [10]
inactive: all other assays above

O=C(c1ccc(F)cc1)C1CCN(CCn2c(=O)[nH]c3ccccc3c2=O)CC1
not listed: [8]
inactive: all other assays above

N[C@@H](Cc1c[nH]c2ccc(O)cc12)C(=O)O
not listed: [8]
inactive: all other assays above

CC(C)(Oc1ccc(C2CC2(Cl)Cl)cc1)C(=O)O (stereo not given)
not listed: [8] | [9]
inactive: all other assays above

Nc1nc2c(ncn2COC(CO)CO)c(=O)[nH]1
not listed: [8] | [9] | [10]
inactive: all other assays above

COc1nc(C)nc(Cl)c1NC1=NCCN1
not listed: [8]
inactive: all other assays above

NCCc1cnc[nH]1
inactive: all assays above

CCC1(c2ccccc2)C(=O)NCNC1=O
inactive: [1] | [2] | [3] | [4] | [5] | [6]

CN1CCN(C2=Nc3cc(Cl)ccc3Nc3ccccc32)CC1
not listed: [8]
inactive: all other assays above

CCC1(C)CC(=O)NC1=O (stereo not given)
inactive: all assays above

COc1cc2nc(N3CCN(C(=O)C4COc5ccccc5O4)CC3)nc(N)c2cc1OC (stereo not given)
active: [9] 18.7 µM | [10] 29.6 µM
not listed: [8]
inactive: all other assays above

Nc1c2c(nc3ccccc13)CCCC2
inactive: all assays above

Clc1ccc2c(c1)C(N1CCNCC1)=Nc1ccccc1O2
inactive: all assays above

CC(C)NCC(O)COc1ccc(CCOCC2CC2)cc1 (stereo not given)
not listed: [8]
inactive: all other assays above

CN(C)CCC=C1c2ccccc2C=Cc2ccccc21
not listed: [8] | [9] | [10]
inactive: all other assays above

CN1CCN2c3ccccc3Cc3ccccc3C2C1 (stereo not given)
not listed: [8]
inactive: all other assays above

NC(=O)OCC(COC(N)=O)c1ccccc1
inactive: all assays above
